About 2,000 (36%) of roughly 5,500 compounds were called active. Inconclusive results (about 18%) are left out. This is one part of the list. Values without a mark were called inactive. Cut-off read from the data, not from the text of the source: active = normalized growth mostly below about 0.91 (no sharp cut-off); inconclusive = no clear call, values can overlap the other calls; inactive = mostly above about 0.92.

The test in a line: chemical genetic growth profiling, strain panel (AID 1159580).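 Note: tested at 20 µM; growth read once vehicle control cultures reached saturation at 30 °C; 1 = growth at the plate median or of vehicle wells; lower values mean less growth of the strain.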 As to conditions: S. cerevisiae deletion strains, growth OD.
Where [1] appears, read: locus YHR030C, strain SLT2, stronger effect = lower value.
Where [2] appears, read: locus YHR079C, strain IRE1, stronger effect = lower value.
[3] abbreviates: locus YJL095W, strain BCK1, stronger effect = lower value.
Setting [4] is: locus YJR066W, strain TOR1, stronger effect = lower value.
The mark [5] stands for this setting: locus YLR113W, strain HOG1, stronger effect = lower value.
Where [6] appears, read: locus YNL183C, strain NPR1, stronger effect = lower value.
The mark [7] stands for this setting: locus YOR231W, strain MKK1, stronger effect = lower value.
The mark [8] stands for this setting: locus YPL256C, strain CLN2, stronger effect = lower value.

As to `CC[N+](C)(CC)CCOC(=O)C(O)(c1ccccc1)C1CCCCC1` (centres undefined), the normalized growth reads like this: under setting [1], 0.989; under setting [2], 1; under setting [3], 0.982; under setting [4], 0.901; under setting [5], 1.03; under setting [6], 0.913. Moreover, the normalized growth runs as follows: under setting [7], 0.988; under setting [8], 0.989.

In the case of `CCN(CC)CC#CCOC(=O)C(O)(c1ccccc1)C1CCCCC1` (centres undefined), the normalized growth was 1 (locus YAL013W, strain DEP1, stronger effect = lower value); 1 (locus YAL040C, strain CLN3, stronger effect = lower value); 1 (locus YCL061C, strain MRC1 (second series), stronger effect = lower value); 1 (locus YDR150W, strain NUM1, stronger effect = lower value); 1.01 (locus YDR363W, strain ESC2, stronger effect = lower value); 1.06 (locus YER002W, strain NOP16, stronger effect = lower value). Besides, the normalized growth reads like this: under setting [1], 0.985; under setting [2], 0.996; under setting [3], 1.05; under setting [4], 0.927; under setting [5], 1.04; (locus YNL128W, strain TEP1, stronger effect = lower value) 1.11 [resistant] (active). The normalized growth by setting is: (locus YNL175C, strain NOP13, stronger effect = lower value) 1.06; under setting [6], 0.96; (locus YNL197C, strain WHI3, stronger effect = lower value) 1.05; (locus YNL224C, strain SQS1, stronger effect = lower value) 1.02; (locus YOR083W, strain WHI5 (second series), stronger effect = lower value) 0.998; under setting [7], 0.989. For the same compound, the normalized growth is 1 (locus YPL055C, strain LGE1, stronger effect = lower value); 1 (locus YPL241C, strain CIN2, stronger effect = lower value); 1 under setting [8].
